The list is not random: actives were taken first. Their share in the collection is about 1.1%.
NR5A2 inv ag: suppresses constitutive activity of human LRH-1; O00482; HEK293T StAR-luciferase reporter, LRH-1 transfected, 24 h; actives 0.13% (n = 360,000); inhibition, % at 3.6 µM;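 active = inhibition above the mean inhibition of all tested compounds plus 3 SD, cut at about 73% in these data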
NCOA1 inh: human NCOA1 inhibition; HEK293 GAL4-SRC1 luciferase reporter, luminescence; inhibition, % at 3.6 µM; AID 588354; Q15788; actives 0.12% (n = 360,000);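 active = inhibition above the campaign mean plus 3 SD, with each screening campaign given its own cutoff, cut at about 60% in these data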
Target sequence (Q15788 whole entry, looked up, the tested form may be a part): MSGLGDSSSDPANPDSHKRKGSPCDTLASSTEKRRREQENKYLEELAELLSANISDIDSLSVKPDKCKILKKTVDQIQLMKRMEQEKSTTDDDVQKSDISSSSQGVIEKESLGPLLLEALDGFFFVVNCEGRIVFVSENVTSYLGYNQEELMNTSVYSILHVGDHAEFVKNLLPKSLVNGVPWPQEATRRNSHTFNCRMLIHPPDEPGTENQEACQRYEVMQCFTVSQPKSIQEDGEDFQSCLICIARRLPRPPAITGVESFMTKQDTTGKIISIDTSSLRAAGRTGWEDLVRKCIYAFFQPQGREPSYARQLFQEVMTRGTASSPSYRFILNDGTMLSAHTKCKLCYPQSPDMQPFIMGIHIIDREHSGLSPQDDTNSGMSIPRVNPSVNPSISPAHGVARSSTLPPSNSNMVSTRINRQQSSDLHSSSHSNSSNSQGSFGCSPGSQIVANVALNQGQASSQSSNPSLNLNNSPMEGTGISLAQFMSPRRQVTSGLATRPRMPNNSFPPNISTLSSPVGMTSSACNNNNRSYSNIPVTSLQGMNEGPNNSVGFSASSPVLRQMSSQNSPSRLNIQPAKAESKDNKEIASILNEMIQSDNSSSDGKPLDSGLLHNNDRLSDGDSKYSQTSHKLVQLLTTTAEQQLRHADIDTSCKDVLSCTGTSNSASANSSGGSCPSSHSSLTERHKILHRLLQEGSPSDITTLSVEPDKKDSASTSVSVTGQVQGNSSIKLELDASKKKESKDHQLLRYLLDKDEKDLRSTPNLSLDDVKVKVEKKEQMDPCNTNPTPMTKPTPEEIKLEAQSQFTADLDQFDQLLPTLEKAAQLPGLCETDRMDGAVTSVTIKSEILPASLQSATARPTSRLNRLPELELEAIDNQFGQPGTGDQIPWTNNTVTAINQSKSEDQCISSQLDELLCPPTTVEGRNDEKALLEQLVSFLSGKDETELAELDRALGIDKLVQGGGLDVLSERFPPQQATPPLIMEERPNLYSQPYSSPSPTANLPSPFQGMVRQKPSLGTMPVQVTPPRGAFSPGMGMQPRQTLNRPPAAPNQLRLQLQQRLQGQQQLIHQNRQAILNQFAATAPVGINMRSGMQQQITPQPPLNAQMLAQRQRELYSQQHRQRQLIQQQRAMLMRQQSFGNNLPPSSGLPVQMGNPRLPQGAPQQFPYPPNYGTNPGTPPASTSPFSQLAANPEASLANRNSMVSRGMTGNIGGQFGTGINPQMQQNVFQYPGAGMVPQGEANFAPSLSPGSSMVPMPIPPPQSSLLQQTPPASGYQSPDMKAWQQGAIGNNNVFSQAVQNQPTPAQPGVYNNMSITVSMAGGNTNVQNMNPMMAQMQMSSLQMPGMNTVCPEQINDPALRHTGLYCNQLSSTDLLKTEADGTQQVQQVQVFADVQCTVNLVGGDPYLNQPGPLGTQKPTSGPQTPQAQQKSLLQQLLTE
SRC3 inh: human NCOA3 inhibition; Q9Y6Q9; HEK293 GAL4-SRC3 luciferase reporter, luminescence; inhibition, % at 3.6 µM; actives 0.17% (n = 360,000);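 active = inhibition above a per-campaign cutoff, the mean of all compounds plus 3 SD, cut at about 60% in these data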;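 note: higher means less SRC3-driven luciferase light from the GAL4 reporter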
GalR3 antag: blocks the human galanin receptor 3; actives 0.44% (n = 360,000); HEK293 GalR3-CNG cAMP membrane potential fluorescence; galR3 body fused to GalR1 C-terminus; inhibition, % at 3 µM; O60755;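 active = inhibition above the screen-wide average plus 3 SD, cut at about 13% in these data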;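 note: forskolin and galanin both at EC90 stimulate the cells; cAMP rise reported by CNG channel membrane potential dye signal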
COUP-TFII inh: inhibitors of human COUP-TFII (NR2F2); P24468; HEK293T NGFI-A luciferase reporter, luminescence; inhibition, % at 8.6 µM; actives 0.7% (n = 370,000);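 active = inhibition above a per-plate cutoff, mean inhibition of test wells between control levels plus 3 SD, cut at about 38% in these data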;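 note: cells cotransfected with COUP-TFII expression vector driving the NGFI-A reporter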
NCOA2 inhibitor: inhibits human steroid receptor coactivator 2 | Q15596 | HEK293 GAL4-SRC2 luciferase reporter, luminescence | inhibition, % at 9 µM | actives 0.17% (n = 370,000) | AID 651957;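 active = inhibition above the mean inhibition of all tested compounds plus 3 SD, set per campaign, cut at about 52% in these data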
VP16 Luc counter: inhibits VP16 reporter, flagging COUP-TFII antagonist hits; shares compounds with COUP-TFII inh; HEK293 Gal4-VP16 luciferase reporter, luminescence; inhibition, % at 8.5 µM; actives 25% (n = 2,500); AID 687007; in the data active = inhibition above about 13%
COUP-TFII conf: confirmation of human COUP-TFII (NR2F2) inhibitors; shares compounds with COUP-TFII inh; HEK293 NGFI-A luciferase reporter, luminescence; inhibition, % at 8.5 µM; actives 45% (n = 2,500); AID 687008;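 active = mean inhibition over three repeats above a set limit taken from the earlier primary screen, cut at about 38% in these data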
Numbers stand for hits; . = inactive; / = no result shown.

SMILES	NR5A2 inv ag	NCOA1 inh	SRC3 inh	GalR3 antag	COUP-TFII inh	NCOA2 inhibitor	VP16 Luc counter	COUP-TFII conf
c1ccc2c(c1)Nc1ccncc1S2	.	.	.	.	38	.	.	.
CC(=O)Nc1ccc(NC(=O)c2csc([C@H]3C[C@H](O)[C@@H](CO)O3)n2)cc1	.	.	.	.	.	.	/	/
Cc1cccc(-n2ncc3c2CCCC3NC(=O)c2cccs2)c1C (stereo not drawn)	.	.	.	.	43.8	.	.	.
COc1cccc([C@@H]2NC(=O)C/C=C/[C@H](C)[C@H](c3cccc(OC)c3)NC(=O)C/C=C/[C@@H]2C)c1	/	/	/	/	.	.	/	/
CC(C)c1ccc(/C=C(\c2nc3ccccc3[nH]2)S(=O)(=O)c2ccccc2)cc1	.	.	73	.	40	53	31	.
CCOc1ccc(-c2cc(CCCC(=O)NCc3ccc(C)cc3)no2)cc1	.	.	.	/	44	65	32	.
Nc1[nH]c(C(=O)c2ccccc2)c(-c2cccc3ccccc23)c1C(=O)c1c(-c2ccccc2)[nH]c2ccccc12	/	/	/	/	.	/	/	/
O=C(Nc1ccc(NC(=O)c2ccccc2Cl)c(Cl)c1)c1ccccn1	/	/	/	/	.	/	/	/
CC(=NNC(=S)Nc1ccccc1Cl)c1ccccn1	73.7	65.9	62.8	.	50.6	.	.	.
O=C(c1ccccc1C(F)(F)F)N1CCC(Oc2cccnc2)CC1	/	/	/	/	.	.	/	/
c1ccc(C2CCC3(CC2)CCC3NCc2cccs2)cc1 (stereo not drawn)	/	/	/	/	.	/	/	/
O=S(Cc1ccc(Br)cc1)Cc1nnc(SCc2ccc(Cl)cc2)n1-c1ccccc1 (stereo not drawn)	.	.	.	.	45	.	.	.
COc1ccc2c(c1)N(C)/C(=C/c1cccc[n+]1C)S2	.	.	.	.	56	.	.	.
CCn1c(/C=C/c2c[nH]c3ccccc23)nc2ccccc2c1=O	.	.	.	.	.	.	/	/
Cc1cc(NC(=O)c2ccc(NS(=O)(=O)c3ccccc3)cc2)no1	/	/	/	/	.	.	/	/
O=C1C(Cl)=C(Nc2ccc3cn[nH]c3c2)C(=O)c2ccccc21	.	.	.	.	41.2	87.7	.	.
S=C(NCC1CCCO1)N1CCN(c2nc(-c3ccc(Cl)cc3)cs2)CC1 (stereo not drawn)	.	.	.	.	59	.	.	.
Cc1cc(NS(=O)(=O)c2ccc(NC(=O)CSc3nnc(-c4ccncc4)n3Cc3ccco3)cc2)nc(C)n1	/	/	/	/	.	.	/	/
CC1=C(C(=O)NC2CCCc3c2cnn3-c2cccc(C)c2C)OCCO1 (stereo not drawn)	.	.	.	.	55.9	.	.	44.5
COC(=O)[C@]12C[C@H](CC(=O)NCc3cccs3)C(=O)N(Cc3ccccc3)C1=C[C@H](C1CCCC1)O[C@@H]2C	/	/	/	.	.	.	/	/
CCc1cn([C@H]2C[C@H](O)[C@@H](CO)O2)c(=O)[nH]c1=O	.	.	.	.	.	.	/	/
C=CCN(C(=O)CSc1nc2[nH]ncc2c(=O)n1-c1ccccc1OC)c1ccccc1	.	.	.	.	41.7	.	.	.
CCOC(=O)C1(Cc2ccc(Cl)cc2)CCN(C(=O)c2sc(C)nc2C)CC1	.	.	.	.	42	.	.	.
COCCCNC(=O)C[C@H]1C[C@@]2(C(=O)OC)C(=C[C@H](COCc3ccccc3)O[C@@H]2C)N(Cc2ccc3c(c2)OCO3)C1=O	/	/	/	.	.	.	/	/
O=C(c1cc(Cl)cc(Cl)c1)N1CC[C@H]2[C@H](CCCN2Cc2ccc(F)cc2)C1	/	/	/	/	.	.	/	/
COC(=O)c1ccc(S(=O)(=O)N2CCCN(Cc3cccc(Br)c3F)CC2)n1C	.	.	.	.	55	.	.	.
O=[N+]([O-])c1nn(-c2ccc3c(c2)OCCO3)n(O)c1=Nc1ccc(Cl)cc1	.	.	.	.	.	.	/	/
COc1cccc(CNC(=O)[C@H]2CCCN2C(=O)[C@H]2CCCN2C(=O)c2ccc(F)c(F)c2)c1	/	/	/	.	.	.	/	/
CC(C)(C)c1ccc(CC(=O)N2CCC2(C)C(=O)Nc2cnc3ccccc3c2)cc1 (stereo not drawn)	.	.	.	.	41	.	.	.

Bioassay records deposited in PubChem by The Scripps Research Institute Molecular Screening Center.
